# Laboratory results taken from PMC7862700, “An all-to-all approach to the identification of sequence-specific readers for epigenetic DNA modifications on cytosine”.
# Assays:
# Test in all cases: DAPPL (digital affinity profiling via proximity ligation, sequencing); 10 mM Tris-HCl pH 7.5, 50 mM NaCl, 1 mM DTT, 4% glycerol, room temperature, 30 min; GST-TFs on glutathione beads, 16-mer random dsDNA library, 0.1% formaldehyde crosslink after washing; high values mean tight binding
# FLI1 = molecular target: T1, FLI1 (Homo sapiens, UniProt Q01543 1-452); details: protein: recombinant; tags: N-terminal GST; dsDNA, one strand shown
# T1 sequence: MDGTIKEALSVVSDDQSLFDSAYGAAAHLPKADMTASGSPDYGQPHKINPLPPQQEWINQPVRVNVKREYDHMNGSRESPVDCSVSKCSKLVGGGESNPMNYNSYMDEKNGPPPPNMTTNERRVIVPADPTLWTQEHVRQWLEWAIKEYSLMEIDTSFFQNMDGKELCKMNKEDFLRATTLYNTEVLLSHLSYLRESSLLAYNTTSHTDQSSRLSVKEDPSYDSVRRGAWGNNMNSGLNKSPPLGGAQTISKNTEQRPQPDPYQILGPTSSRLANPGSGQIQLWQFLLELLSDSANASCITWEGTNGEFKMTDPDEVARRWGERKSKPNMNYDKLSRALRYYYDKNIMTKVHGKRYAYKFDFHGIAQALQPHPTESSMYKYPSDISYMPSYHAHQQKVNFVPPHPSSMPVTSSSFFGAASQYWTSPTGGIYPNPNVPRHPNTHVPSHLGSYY
# Method in brief: (§1)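 Binding signal is defined as a hexamer's read frequency for one factor over its frequency for the tag-only sample. To obtain reads, GST-fused human transcription factors were expressed in yeast, captured on glutathione beads, barcoded with DNA and pooled with that sample. Pools met 200 nmole of a 16-mer random double-stranded DNA library in Tris/NaCl/DTT/glycerol buffer for 30 min at room temperature before washing, 0.1% formaldehyde crosslinking, proximity ligation (BsaI/T4 ligase, 1 h, 37 °C), PCR and Illumina NextSeq500 sequencing.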
# ELK1 = molecular target: T2, ELK1 (Homo sapiens, UniProt P19419 1-428); details: protein: recombinant; tags: N-terminal GST; dsDNA, one strand shown
# T2 sequence: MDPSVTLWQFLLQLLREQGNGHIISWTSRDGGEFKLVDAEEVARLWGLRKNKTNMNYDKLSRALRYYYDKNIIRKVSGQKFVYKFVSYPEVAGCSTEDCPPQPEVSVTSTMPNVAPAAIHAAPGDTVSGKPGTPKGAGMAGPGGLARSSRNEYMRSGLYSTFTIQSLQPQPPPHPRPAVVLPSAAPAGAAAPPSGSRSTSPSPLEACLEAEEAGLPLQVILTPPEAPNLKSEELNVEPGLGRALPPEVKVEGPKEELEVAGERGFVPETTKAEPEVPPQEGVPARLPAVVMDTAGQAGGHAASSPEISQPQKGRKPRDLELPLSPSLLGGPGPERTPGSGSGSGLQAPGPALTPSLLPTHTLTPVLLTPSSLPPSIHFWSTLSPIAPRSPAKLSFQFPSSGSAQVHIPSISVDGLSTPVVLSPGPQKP
# Method in brief: as §1
# GABPA = molecular target: T3, GABPA (Homo sapiens, UniProt Q06546 1-454); details: protein: recombinant; tags: N-terminal GST; dsDNA, one strand shown
# T3 sequence: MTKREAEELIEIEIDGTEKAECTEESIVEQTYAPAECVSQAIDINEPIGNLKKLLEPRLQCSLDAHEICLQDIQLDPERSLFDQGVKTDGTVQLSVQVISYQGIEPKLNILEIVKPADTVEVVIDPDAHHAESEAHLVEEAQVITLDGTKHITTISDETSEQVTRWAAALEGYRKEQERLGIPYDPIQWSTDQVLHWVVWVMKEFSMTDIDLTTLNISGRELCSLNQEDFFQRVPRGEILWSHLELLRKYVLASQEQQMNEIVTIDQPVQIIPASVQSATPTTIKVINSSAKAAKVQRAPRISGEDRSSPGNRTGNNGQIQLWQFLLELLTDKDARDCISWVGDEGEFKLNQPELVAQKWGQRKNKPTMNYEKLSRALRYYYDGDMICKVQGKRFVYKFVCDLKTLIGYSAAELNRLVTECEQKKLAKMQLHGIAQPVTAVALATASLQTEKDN
# Method in brief: as §1
# ERG = molecular target: T4, ERG (Homo sapiens, UniProt P11308 1-479); details: protein: recombinant; tags: N-terminal GST; dsDNA, one strand shown
# T4 sequence: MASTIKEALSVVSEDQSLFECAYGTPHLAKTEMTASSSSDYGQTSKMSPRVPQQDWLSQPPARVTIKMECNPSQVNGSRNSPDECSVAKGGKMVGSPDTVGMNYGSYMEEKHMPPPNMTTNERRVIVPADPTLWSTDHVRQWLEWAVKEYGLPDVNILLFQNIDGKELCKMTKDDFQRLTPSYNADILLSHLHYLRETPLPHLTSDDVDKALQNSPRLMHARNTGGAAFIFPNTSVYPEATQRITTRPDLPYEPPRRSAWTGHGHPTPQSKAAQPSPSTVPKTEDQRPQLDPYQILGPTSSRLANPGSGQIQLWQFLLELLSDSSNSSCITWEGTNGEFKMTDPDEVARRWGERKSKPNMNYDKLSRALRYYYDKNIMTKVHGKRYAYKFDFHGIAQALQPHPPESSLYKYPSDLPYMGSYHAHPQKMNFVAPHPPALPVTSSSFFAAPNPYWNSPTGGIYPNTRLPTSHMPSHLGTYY
# Method in brief: as §1
# ELF1 = ELF1 (Homo sapiens, UniProt P32519 1-619); details: protein: recombinant; tags: N-terminal GST; dsDNA, one strand shown
# Method in brief: as §1
# EHF = molecular target: T5, EHF (Homo sapiens, UniProt Q9NZC4 1-300); details: protein: recombinant; tags: N-terminal GST; dsDNA, one strand shown
# T5 sequence: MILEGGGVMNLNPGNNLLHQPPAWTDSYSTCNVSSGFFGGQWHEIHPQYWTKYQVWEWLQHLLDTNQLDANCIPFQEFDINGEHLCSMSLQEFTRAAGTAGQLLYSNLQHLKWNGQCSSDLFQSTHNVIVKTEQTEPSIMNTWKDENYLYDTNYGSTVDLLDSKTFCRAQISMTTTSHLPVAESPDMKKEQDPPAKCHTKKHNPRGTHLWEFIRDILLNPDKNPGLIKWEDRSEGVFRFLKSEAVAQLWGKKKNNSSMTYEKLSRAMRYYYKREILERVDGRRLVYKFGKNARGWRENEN
# Method in brief: as §1
# SPI1 = SPI1 (Homo sapiens, UniProt P17947 1-270); details: protein: recombinant; tags: N-terminal GST; dsDNA, one strand shown
# Method in brief: as §1
# SPIB = SPIB (Homo sapiens, UniProt Q01892 1-262); details: protein: recombinant; tags: N-terminal GST; dsDNA, one strand shown
# Method in brief: as §1
# ELK3 = molecular target: T6, ELK3 (Homo sapiens, UniProt P41970 1-407); details: protein: recombinant; tags: N-terminal GST; dsDNA, one strand shown
# T6 sequence: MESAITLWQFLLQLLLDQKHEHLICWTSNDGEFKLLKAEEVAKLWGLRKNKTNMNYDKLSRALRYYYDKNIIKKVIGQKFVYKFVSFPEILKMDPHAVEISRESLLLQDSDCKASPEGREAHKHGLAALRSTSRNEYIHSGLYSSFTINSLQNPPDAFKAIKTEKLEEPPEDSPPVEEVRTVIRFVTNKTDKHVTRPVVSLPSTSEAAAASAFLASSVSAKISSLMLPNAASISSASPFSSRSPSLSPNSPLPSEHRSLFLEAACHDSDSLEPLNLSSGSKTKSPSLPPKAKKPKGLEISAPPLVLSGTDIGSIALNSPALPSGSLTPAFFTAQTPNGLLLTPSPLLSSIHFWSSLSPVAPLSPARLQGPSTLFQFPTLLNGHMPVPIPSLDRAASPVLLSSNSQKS
# Method in brief: as §1
# FEV = molecular target: T7, FEV (Homo sapiens, UniProt Q99581 1-238); details: protein: recombinant; tags: N-terminal GST; dsDNA, one strand shown
# T7 sequence: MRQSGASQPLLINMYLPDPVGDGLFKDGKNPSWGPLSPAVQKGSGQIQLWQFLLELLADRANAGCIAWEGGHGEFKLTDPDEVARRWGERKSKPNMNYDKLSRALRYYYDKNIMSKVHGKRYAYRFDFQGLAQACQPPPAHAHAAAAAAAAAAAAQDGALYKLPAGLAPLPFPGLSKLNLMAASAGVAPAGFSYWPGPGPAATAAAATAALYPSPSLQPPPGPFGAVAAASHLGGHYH
# Method in brief: as §1
# ETV5 = ETV5 (Homo sapiens, UniProt P41161 1-510); details: protein: recombinant; tags: N-terminal GST; dsDNA, one strand shown
# Method in brief: as §1
# HSF1 = HSF1 (Homo sapiens, UniProt Q00613 1-529); details: protein: recombinant; tags: N-terminal GST; chain copies: 3; dsDNA, one strand shown
# Method in brief: as §1
# SPIC = molecular target: T8, SPIC (Homo sapiens, UniProt Q8N5J4 1-248); details: protein: recombinant; tags: N-terminal GST; dsDNA, one strand shown
# T8 sequence: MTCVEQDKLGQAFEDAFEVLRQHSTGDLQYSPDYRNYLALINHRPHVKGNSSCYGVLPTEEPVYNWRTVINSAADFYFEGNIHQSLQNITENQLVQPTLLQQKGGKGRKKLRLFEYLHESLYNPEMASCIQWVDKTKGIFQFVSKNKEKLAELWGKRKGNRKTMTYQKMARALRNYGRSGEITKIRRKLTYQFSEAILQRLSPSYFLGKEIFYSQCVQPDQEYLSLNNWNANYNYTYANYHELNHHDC
# Method in brief: as §1
# ELF4 = ELF4 (Homo sapiens, UniProt Q99607 1-663); details: protein: recombinant; tags: N-terminal GST; dsDNA, one strand shown
# Method in brief: as §1
# ELK4 = molecular target: T9, ELK4 (Homo sapiens, UniProt P28324-2 1-405); details: protein: recombinant; tags: N-terminal GST; dsDNA, one strand shown
# T9 sequence: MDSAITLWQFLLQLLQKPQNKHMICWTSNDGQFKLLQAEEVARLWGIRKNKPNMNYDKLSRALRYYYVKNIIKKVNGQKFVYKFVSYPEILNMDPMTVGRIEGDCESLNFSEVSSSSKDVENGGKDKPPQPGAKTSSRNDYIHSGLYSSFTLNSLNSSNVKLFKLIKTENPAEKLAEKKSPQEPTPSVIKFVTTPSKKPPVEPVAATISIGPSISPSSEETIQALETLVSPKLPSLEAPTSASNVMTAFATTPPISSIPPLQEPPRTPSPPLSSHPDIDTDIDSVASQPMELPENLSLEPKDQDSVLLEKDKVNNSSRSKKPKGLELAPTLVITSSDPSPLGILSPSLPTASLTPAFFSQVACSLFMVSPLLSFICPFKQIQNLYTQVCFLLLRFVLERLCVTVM
# Method in brief: as §1
# ETV2 = molecular target: T10, ETV2 (Homo sapiens, UniProt O00321 1-342); details: protein: recombinant; tags: N-terminal GST; dsDNA, one strand shown
# T10 sequence: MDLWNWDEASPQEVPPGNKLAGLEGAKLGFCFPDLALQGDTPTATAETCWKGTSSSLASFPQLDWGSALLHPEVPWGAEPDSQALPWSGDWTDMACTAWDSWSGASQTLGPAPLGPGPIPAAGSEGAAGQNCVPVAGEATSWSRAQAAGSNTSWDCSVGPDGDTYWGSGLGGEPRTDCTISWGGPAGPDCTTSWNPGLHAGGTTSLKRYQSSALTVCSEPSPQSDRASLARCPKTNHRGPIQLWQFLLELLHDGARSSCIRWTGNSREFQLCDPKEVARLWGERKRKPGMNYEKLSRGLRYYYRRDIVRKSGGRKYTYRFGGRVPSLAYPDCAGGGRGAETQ
# Method in brief: as §1
# ELF3 = molecular target: T11, ELF3 (Homo sapiens, UniProt P78545 1-371); details: protein: recombinant; tags: N-terminal GST; dsDNA, one strand shown
# T11 sequence: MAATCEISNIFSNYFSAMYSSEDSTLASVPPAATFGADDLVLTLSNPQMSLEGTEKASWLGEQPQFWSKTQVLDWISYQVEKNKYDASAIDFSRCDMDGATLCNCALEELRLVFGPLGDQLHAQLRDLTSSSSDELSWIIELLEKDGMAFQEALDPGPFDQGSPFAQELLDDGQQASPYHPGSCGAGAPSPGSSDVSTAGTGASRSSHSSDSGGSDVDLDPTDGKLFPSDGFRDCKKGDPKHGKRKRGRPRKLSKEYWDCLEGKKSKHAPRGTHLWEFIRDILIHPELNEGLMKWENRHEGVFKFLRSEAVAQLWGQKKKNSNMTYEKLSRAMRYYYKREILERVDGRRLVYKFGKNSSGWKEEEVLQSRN
# Method in brief: as §1
# CRX = CRX (Homo sapiens, UniProt O43186 1-299); details: protein: recombinant; tags: N-terminal GST; dsDNA, one strand shown
# Method in brief: as §1
# ETV1 = ETV1 (Homo sapiens, UniProt P50549 1-477); details: protein: recombinant; tags: N-terminal GST; dsDNA, one strand shown
# Method in brief: as §1
# Sequence of ETV1 (P50549 whole entry): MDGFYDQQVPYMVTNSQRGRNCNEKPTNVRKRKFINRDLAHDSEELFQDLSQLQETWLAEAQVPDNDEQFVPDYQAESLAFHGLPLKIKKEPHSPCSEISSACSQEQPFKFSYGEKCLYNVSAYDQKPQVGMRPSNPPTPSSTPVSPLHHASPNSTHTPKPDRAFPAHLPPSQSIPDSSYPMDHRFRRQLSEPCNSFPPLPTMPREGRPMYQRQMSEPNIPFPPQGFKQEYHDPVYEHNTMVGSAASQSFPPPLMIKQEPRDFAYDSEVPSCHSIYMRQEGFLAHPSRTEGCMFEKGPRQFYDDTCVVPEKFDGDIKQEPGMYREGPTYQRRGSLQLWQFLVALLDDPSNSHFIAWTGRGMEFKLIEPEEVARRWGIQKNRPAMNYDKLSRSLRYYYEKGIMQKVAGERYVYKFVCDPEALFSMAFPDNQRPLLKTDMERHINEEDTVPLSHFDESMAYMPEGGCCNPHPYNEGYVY
# Sequence of ELF1 (P32519 whole entry): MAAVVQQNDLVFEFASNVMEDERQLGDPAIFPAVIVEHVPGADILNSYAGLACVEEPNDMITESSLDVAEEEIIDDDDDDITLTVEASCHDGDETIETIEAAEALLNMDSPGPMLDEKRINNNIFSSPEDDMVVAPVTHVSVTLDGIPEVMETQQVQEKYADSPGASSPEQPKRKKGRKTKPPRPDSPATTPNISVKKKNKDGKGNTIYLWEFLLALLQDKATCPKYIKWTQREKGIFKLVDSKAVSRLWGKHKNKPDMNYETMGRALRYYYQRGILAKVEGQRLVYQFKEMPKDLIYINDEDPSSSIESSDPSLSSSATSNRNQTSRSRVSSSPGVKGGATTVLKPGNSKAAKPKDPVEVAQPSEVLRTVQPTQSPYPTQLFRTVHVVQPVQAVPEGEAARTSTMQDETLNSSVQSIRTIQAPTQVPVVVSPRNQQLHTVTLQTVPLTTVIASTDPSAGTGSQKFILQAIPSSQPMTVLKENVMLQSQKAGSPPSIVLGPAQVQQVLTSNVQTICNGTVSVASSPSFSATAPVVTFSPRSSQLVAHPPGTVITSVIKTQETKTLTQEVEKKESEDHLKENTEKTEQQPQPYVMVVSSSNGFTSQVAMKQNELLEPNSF
# Sequence of ELF4 (Q99607 whole entry): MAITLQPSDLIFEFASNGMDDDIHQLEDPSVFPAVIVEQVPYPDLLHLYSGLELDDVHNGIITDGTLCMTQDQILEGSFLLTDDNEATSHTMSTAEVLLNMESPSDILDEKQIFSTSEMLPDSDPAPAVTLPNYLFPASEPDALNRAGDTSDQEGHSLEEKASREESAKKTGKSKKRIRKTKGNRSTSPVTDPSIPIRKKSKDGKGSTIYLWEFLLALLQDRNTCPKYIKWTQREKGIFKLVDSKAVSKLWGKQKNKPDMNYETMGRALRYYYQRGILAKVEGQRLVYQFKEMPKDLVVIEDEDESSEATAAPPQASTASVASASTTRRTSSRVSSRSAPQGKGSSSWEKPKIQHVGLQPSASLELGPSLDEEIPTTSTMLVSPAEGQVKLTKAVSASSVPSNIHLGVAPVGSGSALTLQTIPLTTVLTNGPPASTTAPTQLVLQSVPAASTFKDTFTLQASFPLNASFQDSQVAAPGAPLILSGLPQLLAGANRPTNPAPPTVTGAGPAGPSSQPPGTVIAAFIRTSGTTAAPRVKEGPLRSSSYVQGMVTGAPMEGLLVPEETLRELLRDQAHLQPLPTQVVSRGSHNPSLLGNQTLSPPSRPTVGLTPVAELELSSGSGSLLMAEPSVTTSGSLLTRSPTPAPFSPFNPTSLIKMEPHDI
# Sequence of CRX (O43186 whole entry): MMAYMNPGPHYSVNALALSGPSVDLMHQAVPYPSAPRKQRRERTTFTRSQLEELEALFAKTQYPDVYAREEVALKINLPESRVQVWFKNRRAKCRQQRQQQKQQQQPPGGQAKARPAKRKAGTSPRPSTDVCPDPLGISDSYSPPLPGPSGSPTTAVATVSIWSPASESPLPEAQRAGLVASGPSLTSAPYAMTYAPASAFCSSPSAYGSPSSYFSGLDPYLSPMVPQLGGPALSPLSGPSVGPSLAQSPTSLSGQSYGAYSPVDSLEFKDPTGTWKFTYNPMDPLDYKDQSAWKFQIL
# Sequence of ETV5 (P41161 whole entry): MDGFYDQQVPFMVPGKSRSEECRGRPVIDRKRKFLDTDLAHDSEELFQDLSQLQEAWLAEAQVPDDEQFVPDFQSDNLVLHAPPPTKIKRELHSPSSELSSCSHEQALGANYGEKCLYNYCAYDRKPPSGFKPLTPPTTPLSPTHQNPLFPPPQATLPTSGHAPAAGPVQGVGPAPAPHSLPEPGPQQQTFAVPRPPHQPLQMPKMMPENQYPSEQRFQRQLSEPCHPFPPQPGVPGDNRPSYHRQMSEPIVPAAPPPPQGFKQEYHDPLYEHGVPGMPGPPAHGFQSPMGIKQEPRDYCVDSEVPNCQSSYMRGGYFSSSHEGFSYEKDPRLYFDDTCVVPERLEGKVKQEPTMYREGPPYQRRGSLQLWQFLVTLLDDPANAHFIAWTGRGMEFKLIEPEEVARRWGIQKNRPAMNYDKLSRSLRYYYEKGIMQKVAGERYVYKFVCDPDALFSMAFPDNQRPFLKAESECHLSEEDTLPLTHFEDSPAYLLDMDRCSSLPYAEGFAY
# Sequence of HSF1 (Q00613 whole entry): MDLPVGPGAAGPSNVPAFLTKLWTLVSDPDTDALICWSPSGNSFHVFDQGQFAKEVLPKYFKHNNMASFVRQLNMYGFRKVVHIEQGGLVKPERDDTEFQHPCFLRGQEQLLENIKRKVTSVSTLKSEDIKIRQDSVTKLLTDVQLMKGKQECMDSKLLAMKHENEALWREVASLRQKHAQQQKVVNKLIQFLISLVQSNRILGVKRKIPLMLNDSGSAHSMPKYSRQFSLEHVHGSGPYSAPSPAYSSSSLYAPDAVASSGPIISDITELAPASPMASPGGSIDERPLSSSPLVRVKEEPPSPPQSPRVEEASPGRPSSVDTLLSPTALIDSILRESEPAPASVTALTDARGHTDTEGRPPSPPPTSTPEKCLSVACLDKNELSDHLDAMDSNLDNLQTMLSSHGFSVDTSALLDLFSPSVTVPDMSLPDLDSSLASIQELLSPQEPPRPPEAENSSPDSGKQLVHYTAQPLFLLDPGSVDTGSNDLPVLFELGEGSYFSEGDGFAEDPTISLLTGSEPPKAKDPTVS
# Sequence of SPIB (Q01892 whole entry): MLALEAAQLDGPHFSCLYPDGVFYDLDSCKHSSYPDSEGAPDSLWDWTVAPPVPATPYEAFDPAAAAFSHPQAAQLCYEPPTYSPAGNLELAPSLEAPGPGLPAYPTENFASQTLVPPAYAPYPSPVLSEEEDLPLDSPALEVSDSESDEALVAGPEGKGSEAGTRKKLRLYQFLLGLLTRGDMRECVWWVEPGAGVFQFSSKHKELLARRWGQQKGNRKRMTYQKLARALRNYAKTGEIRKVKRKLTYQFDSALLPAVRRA
sequence,measurement,setting,value
CACGTT,binding signal,FLI1,"1.28 fold enrichment (6-mer frequency, TF over GST control)"
same,binding signal,ELK1,"1.35 fold enrichment (6-mer frequency, TF over GST control)"
same,binding signal,GABPA,"1.3 fold enrichment (6-mer frequency, TF over GST control)"
same,binding signal,ERG,"1.28 fold enrichment (6-mer frequency, TF over GST control)"
same,binding signal,ELF1,"1.29 fold enrichment (6-mer frequency, TF over GST control)"
same,binding signal,EHF,"1.24 fold enrichment (6-mer frequency, TF over GST control)"
same,binding signal,SPI1,"1.3 fold enrichment (6-mer frequency, TF over GST control)"
same,binding signal,SPIB,"1.21 fold enrichment (6-mer frequency, TF over GST control)"
same,binding signal,ELK3,"1.25 fold enrichment (6-mer frequency, TF over GST control)"
same,binding signal,FEV,"1.26 fold enrichment (6-mer frequency, TF over GST control)"
same,binding signal,ETV5,"1.3 fold enrichment (6-mer frequency, TF over GST control)"
same,binding signal,HSF1,"1.11 fold enrichment (6-mer frequency, TF over GST control)"
same,binding signal,SPIC,"1.33 fold enrichment (6-mer frequency, TF over GST control)"
same,binding signal,ELF4,"1.31 fold enrichment (6-mer frequency, TF over GST control)"
same,binding signal,ELK4,"1.29 fold enrichment (6-mer frequency, TF over GST control)"
same,binding signal,ETV2,"1.36 fold enrichment (6-mer frequency, TF over GST control)"
same,binding signal,ELF3,"1 fold enrichment (6-mer frequency, TF over GST control)"
same,binding signal,CRX,"1.08 fold enrichment (6-mer frequency, TF over GST control)"
same,binding signal,ETV1,"1.21 fold enrichment (6-mer frequency, TF over GST control)"
